The text below walks through data of PubChem BioAssay.

Records with an inconclusive call do not appear. Activity calls are given as the source filed them.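 The calls were made as follows, unless noted: active = percent response above a set limit, the screen-wide mean plus 3 SD (cut at about 130% in these data); inactive = the rest.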

The nature of assay [1]: rapamycin-like changes in RPL19A-GFP expression – cell-based, S. cerevisiae, multiplex flow cytometry, primary screen (AID 1862; in the data active = percent of DMSO control GFP below about 86%;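 also: lower values mimic rapamycin by blocking the RPL19A rise seen in DMSO cells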). Conditions: S. cerevisiae RPL19A-GFP strain, flow cytometry fluorescence, 3 h; at 10 µM; stronger effect = lower value.
Assay [2] can be described thus: TOR pathway GLN3 branch reporter MEP2-GFP changes – S. cerevisiae, multiplex flow cytometry, primary screen (AID 1867;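 active = GFP response, as percent of the DMSO control, above the screen-wide mean plus 3 SD, about 139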;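 also: median GFP channel fluorescence of barcode-gated MEP2-GFP cells measured by flow cytometry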). The following applies: S. cerevisiae MEP2-GFP strain, 3 h, at 10 µM, stronger effect = higher value, 100% means same as DMSO wells.
The nature of assay [3]: TOR pathway RTG branch CIT2 reporter changes – S. cerevisiae, GFP fusion, multiplex flow cytometry, primary screen (AID 1870).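 Also: barcoded CIT2-GFP strain pooled with four other GFP strains with rapamycin as positive control; median GFP fluorescence per well over plate mean of DMSO wells so 100% = DMSO.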 Conditions: S. cerevisiae CIT2-GFP expression, 3 h, at 10 µM, stronger effect = higher value.
Assay [4] in a line: TOR pathway LAP4-GFP level changes – S. cerevisiae, multiplex flow cytometry, primary screen (AID 1873;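 active = GFP signal, as percent of the solvent control, above the screen mean plus 3 SD, about 149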). The following applies: S. cerevisiae LAP4-GFP expression, 3 h, at 10 µM, stronger effect = higher value.
A short description of assay [5]: yeast AGP1-GFP level changes, GLN3 branch – cell-based, multiplex flow cytometry, S. cerevisiae, primary screen (AID 1887;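 active = GFP signal above the screen-wide mean plus 3 SD, that is over about 124.5% of the solvent control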;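 also: AGP1-GFP fusion strain of S. cerevisiae within a five-strain barcoded multiplex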). The following applies: 3 h, at 10 µM, stronger effect = higher value.
Assay [6] in a line: reduced mouse 2C T cell binding to pMHC/ICAM-1 vesicles – MLPCN validation set, flow cytometry, LFA-1/ICAM-1 modulator project, pilot screen (AID 2523;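 active = response below a set limit, under 55% cells CD8-positive and vesicle-bound, and CD8 cells' 90th-percentile brightness under 279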;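 as to vesicle binding response: mean PE anti-B7-1 fluorescence of CD8+ cells relative to row control; 100% = QL9-loaded vesicles with DMSO vehicle in the same plate row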). Conditions: 2C mouse CD8+ T cells, at 7 µM, stronger effect = lower value; double positive events: measured here: CD8+/vesicle+ event percentage.
Assay [7] has as its target Integrin beta-1 (Homo sapiens) + Integrin alpha-4 (Homo sapiens) (UniProt P13612+P05556). Kind of assay: alpha4beta1 integrin LIBS antibody binding reduction – U937 cells, HUTS-21 mAb, flow cytometry, validation set, VLA-4 allosteric modulator project, pilot screen (AID 2674;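 active = inhibition above 50%, about 3 SD of the validation set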;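 also: antibody binding induced by the VLA-4 ligand LDV present at three times its Kd; 0% = LDV ligand with antibody and no compound and 100% = antibody without LDV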). Conditions: HUTS-21 LIBS mAb binding, at 6.7 µM, stronger effect = higher value, binding induced by LDV ligand.

Assay [8] is described as follows: calorie-restriction mimetic ROS inhibitors, yeast – validation compound set, pilot screen (AID 2706;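 active = superoxide response below 65% of plate, a cut near 3 SD across the whole screen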;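 also: yeast exposed to compound for one week at 30 degrees C before staining; 100% = mean of all compound wells on the same plate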). The following applies: S. cerevisiae aging, superoxide DHE fluorescence; at 10 µM, stronger effect = lower value.
The target in assay [9] is Beta-adrenergic receptor kinase 1 (Homo sapiens) (UniProt P25098). Put plainly: GRK2 binders displacing RNA aptamer, biochemical, validation, human GRK2, bead flow cytometry (AID 488806;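 active = aptamer binding inhibition above 30%, about 3 SD of noise from non-fluorescent compounds; inactive = inhibition at or below 30%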). The following applies: bead-bound GRK2, FAM-aptamer displacement, at 10 µM, stronger effect = higher value.
For assay [10], the target named is AP-2 complex subunit beta (Homo sapiens) (UniProt P63010). Kind of assay: beta-arrestin/AP2 interaction blockers – biochemical, validation set, GST-AP2 beads, flow cytometry, pilot screen (AID 504541;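 active = inhibition above 54%, about 3 SD of non-fluorescent compounds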;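 also: AP2 carries R879A mutation and is captured from E. coli lysate; bead-bound FITC arrestin peptide fluorescence measuring arrestin peptide binding to AP2; 0% = DMSO wells and 100% = excess unlabeled arrestin peptide control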). Conditions: FITC arrestin peptide, at 10 µM, stronger effect = higher value, AP2 beta2 appendage fragment, R879A mutant.
A short description of assay [11]: cytosolic pH regulators acting via V-ATPase – S. cerevisiae, pHLuorin, HTS validation (AID 504600; in the data active = response above about 15%;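 also: plate controls were DMSO for no effect and reference compound for full effect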). Conditions: V-ATPase proton transport, at 10 µM, stronger effect = higher value.
In assay [12] the test system is anti-desmoglein-3 scFv antibody binding to human DSG3. Put plainly: blockers of pathogenic pemphigus antibody–desmoglein-3 binding – biochemical, validation compound set, bead-based, flow cytometry, pilot screen (AID 588368;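 active = binding below the plate cutoff, the plate median minus 3 SD, with a reading above zero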;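 also: signal is the median channel fluorescence of bead-bound GFP antibody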). The following applies: Protein G beads, DSG3-Fc, scFv-GFP binding, at 10 µM, stronger effect = lower value.
Assay [13] can be described thus: Nile Red efflux blockade in pump-expressing yeast – validation compound set, multiplex, phenotypic, pilot screen (AID 588506;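 active = efflux inhibition above 0.42, the validation set average plus 4 SD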;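 also: Nile Red retained in cells so higher fluorescence means more efflux inhibition; 0 = negative control wells and 1 = enniatin B 25 µM full block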). Conditions: S. cerevisiae pump-expressing triplex, Nile Red efflux flow cytometry; at 10 µM; stronger effect = higher value; the pumps come from Candida albicans.
Assay [14] deals with ATP-binding cassette sub-family B member 6 (Homo sapiens) (UniProt Q9NP58). Kind of assay: blockers of ABCB6-driven porphyrin uptake – K562-ABCB6 cells, flow cytometry, validation set, pilot screen (AID 588550;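 active = inhibition above the screen-wide mean plus 3 SD, about 51%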;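 also: 0% = DMSO wells and 100% = benzethonium chloride 70 µM positive control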). Conditions: K562-ABCB6 porphyrin accumulation, 1 h, at 10 µM, stronger effect = higher value.
A short description of assay [15]: AML differentiation inducers, ER-HoxA9 marrow cells – cell-based, GFP/MAC1 double positive, flow cytometry, validation set, primary screen (AID 588685;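 active = differentiation response of at least 50%, scaled between solvent and reference control, from cells with both markers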;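 also: compound exposure lasts four days before antibody staining and flow analysis; 0% = DMSO wells and 100% = 5 µM fulvestrant positive control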). Conditions: stronger effect = higher value, normalized: vehicle 0, fulvestrant 100.

AP-2 complex subunit beta (Homo sapiens), sequence (P63010 whole entry, looked up, the tested form may be a part, one chain of several): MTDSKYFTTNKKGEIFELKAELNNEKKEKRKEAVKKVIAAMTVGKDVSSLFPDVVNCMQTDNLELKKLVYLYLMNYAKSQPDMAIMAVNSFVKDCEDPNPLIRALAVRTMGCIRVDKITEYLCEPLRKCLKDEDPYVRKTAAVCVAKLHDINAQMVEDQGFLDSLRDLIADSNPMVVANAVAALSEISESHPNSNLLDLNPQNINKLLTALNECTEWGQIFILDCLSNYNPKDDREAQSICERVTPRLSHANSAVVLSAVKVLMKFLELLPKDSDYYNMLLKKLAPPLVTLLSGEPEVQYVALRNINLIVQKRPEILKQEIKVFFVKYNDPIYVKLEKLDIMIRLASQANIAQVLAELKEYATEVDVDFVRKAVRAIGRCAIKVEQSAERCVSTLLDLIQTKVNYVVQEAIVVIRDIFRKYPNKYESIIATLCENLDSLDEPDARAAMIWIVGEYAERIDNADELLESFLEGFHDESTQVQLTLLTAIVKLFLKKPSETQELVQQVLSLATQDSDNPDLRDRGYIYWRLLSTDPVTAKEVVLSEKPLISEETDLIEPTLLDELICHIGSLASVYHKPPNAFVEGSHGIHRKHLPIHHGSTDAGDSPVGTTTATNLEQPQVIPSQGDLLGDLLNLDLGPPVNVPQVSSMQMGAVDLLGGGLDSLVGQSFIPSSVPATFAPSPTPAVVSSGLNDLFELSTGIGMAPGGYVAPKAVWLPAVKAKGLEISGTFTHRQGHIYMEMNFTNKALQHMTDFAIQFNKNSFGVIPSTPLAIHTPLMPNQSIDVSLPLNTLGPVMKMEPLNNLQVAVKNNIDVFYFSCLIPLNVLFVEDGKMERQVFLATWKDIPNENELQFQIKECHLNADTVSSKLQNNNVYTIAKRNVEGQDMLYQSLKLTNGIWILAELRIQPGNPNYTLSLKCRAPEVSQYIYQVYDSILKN
Integrin beta-1 (Homo sapiens) + Integrin alpha-4 (Homo sapiens), sequence (P05556 whole entry, looked up): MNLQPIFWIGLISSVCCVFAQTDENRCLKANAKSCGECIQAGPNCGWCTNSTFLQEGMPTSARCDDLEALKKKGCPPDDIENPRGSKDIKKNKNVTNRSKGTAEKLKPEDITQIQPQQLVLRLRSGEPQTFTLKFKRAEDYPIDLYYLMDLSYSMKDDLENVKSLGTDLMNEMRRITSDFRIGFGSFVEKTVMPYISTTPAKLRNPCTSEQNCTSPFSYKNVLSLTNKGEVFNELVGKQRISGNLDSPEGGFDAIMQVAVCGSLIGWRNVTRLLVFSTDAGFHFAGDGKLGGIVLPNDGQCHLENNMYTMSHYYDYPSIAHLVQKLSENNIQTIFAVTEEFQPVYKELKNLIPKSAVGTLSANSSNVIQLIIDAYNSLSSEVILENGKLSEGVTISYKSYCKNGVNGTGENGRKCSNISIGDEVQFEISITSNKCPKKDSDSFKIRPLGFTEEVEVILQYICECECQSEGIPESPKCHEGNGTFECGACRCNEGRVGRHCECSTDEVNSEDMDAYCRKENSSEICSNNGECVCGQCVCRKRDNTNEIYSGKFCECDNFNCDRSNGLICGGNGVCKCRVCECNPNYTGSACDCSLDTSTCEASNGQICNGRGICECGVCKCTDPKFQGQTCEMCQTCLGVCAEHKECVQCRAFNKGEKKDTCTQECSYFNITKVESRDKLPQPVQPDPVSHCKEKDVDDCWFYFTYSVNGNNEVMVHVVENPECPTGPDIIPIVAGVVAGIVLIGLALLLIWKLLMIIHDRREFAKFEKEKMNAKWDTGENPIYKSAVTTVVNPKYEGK
Integrin beta-1 (Homo sapiens) + Integrin alpha-4 (Homo sapiens), sequence (P13612 whole entry, looked up): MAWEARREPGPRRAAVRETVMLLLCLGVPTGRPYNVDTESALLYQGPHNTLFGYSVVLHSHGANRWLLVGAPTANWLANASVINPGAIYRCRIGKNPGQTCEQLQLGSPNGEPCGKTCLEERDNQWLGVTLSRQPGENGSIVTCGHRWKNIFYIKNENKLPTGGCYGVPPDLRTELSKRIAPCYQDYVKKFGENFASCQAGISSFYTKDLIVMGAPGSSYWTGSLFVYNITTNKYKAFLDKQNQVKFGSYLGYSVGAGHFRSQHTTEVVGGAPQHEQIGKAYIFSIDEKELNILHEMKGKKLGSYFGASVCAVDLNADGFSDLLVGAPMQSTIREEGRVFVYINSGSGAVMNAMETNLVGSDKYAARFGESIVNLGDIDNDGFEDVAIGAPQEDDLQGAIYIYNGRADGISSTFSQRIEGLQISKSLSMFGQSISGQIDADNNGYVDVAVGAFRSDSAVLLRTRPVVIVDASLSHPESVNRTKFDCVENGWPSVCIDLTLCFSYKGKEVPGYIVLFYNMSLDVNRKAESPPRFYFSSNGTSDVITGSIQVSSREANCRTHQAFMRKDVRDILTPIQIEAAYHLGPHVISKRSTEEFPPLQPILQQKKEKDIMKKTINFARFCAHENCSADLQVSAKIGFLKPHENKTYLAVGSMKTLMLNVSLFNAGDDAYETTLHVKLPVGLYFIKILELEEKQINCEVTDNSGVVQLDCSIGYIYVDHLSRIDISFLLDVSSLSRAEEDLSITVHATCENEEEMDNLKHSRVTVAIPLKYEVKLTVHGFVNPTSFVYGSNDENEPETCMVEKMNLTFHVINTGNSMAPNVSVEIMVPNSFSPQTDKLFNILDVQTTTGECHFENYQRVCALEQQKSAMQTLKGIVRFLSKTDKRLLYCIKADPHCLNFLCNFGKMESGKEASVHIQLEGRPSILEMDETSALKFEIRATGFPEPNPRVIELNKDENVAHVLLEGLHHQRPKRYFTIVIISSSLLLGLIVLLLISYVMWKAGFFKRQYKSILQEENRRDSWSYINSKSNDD
Beta-adrenergic receptor kinase 1 (Homo sapiens), sequence (P25098 whole entry, looked up): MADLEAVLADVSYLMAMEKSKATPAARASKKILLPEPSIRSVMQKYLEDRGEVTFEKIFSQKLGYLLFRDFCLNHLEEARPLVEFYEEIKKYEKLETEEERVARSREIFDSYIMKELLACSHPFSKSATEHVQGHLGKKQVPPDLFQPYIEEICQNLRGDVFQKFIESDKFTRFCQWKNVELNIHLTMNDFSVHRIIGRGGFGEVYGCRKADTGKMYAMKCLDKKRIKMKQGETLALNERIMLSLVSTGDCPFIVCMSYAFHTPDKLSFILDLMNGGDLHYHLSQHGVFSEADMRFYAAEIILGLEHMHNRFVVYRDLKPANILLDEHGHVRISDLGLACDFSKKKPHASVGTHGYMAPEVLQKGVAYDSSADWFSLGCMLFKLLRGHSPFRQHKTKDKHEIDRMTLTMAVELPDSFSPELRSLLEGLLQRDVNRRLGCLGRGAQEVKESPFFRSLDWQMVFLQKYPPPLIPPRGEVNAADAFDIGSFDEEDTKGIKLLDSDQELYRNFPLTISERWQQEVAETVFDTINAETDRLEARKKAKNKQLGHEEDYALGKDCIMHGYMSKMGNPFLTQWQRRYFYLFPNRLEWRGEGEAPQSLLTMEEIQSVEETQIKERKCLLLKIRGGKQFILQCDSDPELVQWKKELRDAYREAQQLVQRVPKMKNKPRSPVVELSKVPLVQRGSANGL
ATP-binding cassette sub-family B member 6 (Homo sapiens), sequence (Q9NP58 whole entry, looked up): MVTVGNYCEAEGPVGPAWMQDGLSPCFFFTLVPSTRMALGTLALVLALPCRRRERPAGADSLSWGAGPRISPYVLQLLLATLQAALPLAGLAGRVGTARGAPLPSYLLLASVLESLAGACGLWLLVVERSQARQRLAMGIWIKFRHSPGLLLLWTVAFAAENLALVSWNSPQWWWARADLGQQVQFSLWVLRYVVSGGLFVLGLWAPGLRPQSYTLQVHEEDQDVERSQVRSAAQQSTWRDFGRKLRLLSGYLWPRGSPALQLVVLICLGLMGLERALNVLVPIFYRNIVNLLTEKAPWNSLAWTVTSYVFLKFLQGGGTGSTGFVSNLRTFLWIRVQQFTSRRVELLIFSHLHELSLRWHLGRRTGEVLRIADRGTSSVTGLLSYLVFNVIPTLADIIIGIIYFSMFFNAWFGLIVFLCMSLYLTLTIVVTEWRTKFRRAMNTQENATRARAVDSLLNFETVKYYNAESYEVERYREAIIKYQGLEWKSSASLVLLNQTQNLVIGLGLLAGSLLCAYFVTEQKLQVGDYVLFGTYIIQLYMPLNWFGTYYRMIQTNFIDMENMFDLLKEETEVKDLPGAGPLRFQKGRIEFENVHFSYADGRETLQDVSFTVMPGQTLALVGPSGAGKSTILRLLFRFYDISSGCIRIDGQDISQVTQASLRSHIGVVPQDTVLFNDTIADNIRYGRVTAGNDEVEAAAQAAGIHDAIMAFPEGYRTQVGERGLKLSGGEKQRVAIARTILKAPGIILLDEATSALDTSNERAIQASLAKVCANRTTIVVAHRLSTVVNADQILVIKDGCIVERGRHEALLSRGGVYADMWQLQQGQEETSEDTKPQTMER

Take `CC1(C)NC(C(=O)O)Cc2c1[nH]c1ccccc21` (stereo not given): the percent of DMSO control GFP in assay [1] was 112% (inactive). The GFP response vs DMSO in [2] was 106% (inactive); in [4], 98.4% (inactive). The percent response of DMSO control in assay [3] is 109% (inactive). Further, in assay [5], the GFP response, % of DMSO was 105% (inactive). Besides, in [6], the double positive events was 62.5%. For the same compound, in assay [6], the vesicle binding response was 175% (inactive). The inhibition was 5.36% (inactive) in assay [7], 14.4% (inactive) in assay [10] and 8% (inactive) in assay [14]. In [8], the superoxide response (% of plate) was 97.5% (inactive). Besides, the aptamer binding inhibition in assay [9] was 1% (inactive). For the same compound, the response in [11] was -1.17% (inactive). In addition, in [12], the binding (% of control) is 112% (inactive). Besides, the efflux inhibition (fraction of control) in assay [13] is 0.1 (inactive). Also, the differentiation response in assay [15] was -16.4% (inactive).
As for `CC(C)CCOCC(=O)Nc1cccc(C(=O)O)c1`, the percent of DMSO control GFP in assay [1] was 99.5% (inactive). Besides, the GFP response vs DMSO in [2] was 107% (inactive); in assay [4], 95.4% (inactive). Also, the percent response of DMSO control in assay [3] is 98.8% (inactive). Also, in assay [5], the GFP response, % of DMSO is 99.7% (inactive). The compound also registered a double positive events in [6] of 59.8%. For the same compound, the vesicle binding response in assay [6] is 174% (inactive). In addition, the inhibition in assay [7] was 10.9% (inactive); in [10], 41.3% (inactive); in [14], 3% (inactive). Also, in assay [8], the superoxide response (% of plate) was 110% (inactive). Further, the aptamer binding inhibition in assay [9] is 1% (inactive). The response in [11] is -5.9% (inactive). For the same compound, in assay [12], the binding (% of control) was 103% (inactive). The efflux inhibition (fraction of control) in [13] was -0.12 (inactive). Also, in assay [15], the differentiation response is 11.1% (inactive).
For the compound `C/C(=N/N1CCN(Cc2cccc3ccccc23)CC1)c1cccnc1`, in assay [1], the percent of DMSO control GFP was 101% (inactive). Also, the GFP response vs DMSO is 102% (inactive) in assay [2] and 99.4% (inactive) in assay [4]. Also, in [3], the percent response of DMSO control was 98.8% (inactive). In addition, the GFP response, % of DMSO in assay [5] is 96.6% (inactive). Also, the double positive events in assay [6] was found to be 58.2%. The vesicle binding response in assay [6] was 182% (inactive). Also, the results for the inhibition in [7], in assay [10] and in assay [14] were -1.17% (inactive), 6.25% (inactive) and 5% (inactive), respectively. Also, the superoxide response (% of plate) in assay [8] was 102% (inactive). For the same compound, in assay [9], the aptamer binding inhibition is 1% (inactive). Further, in assay [11], the response is -3.49% (inactive). The binding (% of control) in assay [12] was 100% (inactive). The efflux inhibition (fraction of control) in [13] was 0.25 (inactive). Also, the differentiation response in assay [15] is 9.49% (inactive).
Consider `CNCCC=C1c2ccccc2CCc2ccccc21`, for which the percent of DMSO control GFP in assay [1] is 100% (inactive). Besides, the GFP response vs DMSO is 98.9% (inactive) in assay [2] and 97.4% (inactive) in assay [4]. In addition, the percent response of DMSO control in assay [3] is 110% (inactive). Moreover, the GFP response, % of DMSO in assay [5] is 102% (inactive). Besides, the double positive events in [6] was found to be 49.9%. Moreover, in [6], the vesicle binding response was 151% (inactive). The values for the inhibition in assay [7], in assay [10] and in assay [14] were 21.2% (inactive), -0.2% (inactive) and 11% (inactive), respectively. For the same compound, the superoxide response (% of plate) in assay [8] was 110% (inactive). Also, the aptamer binding inhibition in assay [9] is 0% (inactive). The response in [11] was 4.21% (inactive). The binding (% of control) in assay [12] was 100% (inactive). Besides, in [13], the efflux inhibition (fraction of control) was -0.12 (inactive). Moreover, the differentiation response in [15] was -13.1% (inactive).
Take `CCOc1cc2oc(=O)c3c(c2cc1Cl)CCC3`: the percent of DMSO control GFP in [1] is 104% (inactive). For the same compound, the GFP response vs DMSO is 99.9% (inactive) in assay [2] and 111% (inactive) in assay [4]. For the same compound, the percent response of DMSO control in [3] is 102% (inactive). For the same compound, the GFP response, % of DMSO in assay [5] was 107% (inactive). In assay [6], this compound gave a double positive events of 51.1%. Also, the vesicle binding response in assay [6] is 165% (inactive). Also, the inhibition in [7] is -6.77% (inactive); in [10] it was -15.2% (inactive); in assay [14], 6% (inactive). In assay [8], the superoxide response (% of plate) is 109% (inactive). In assay [9], the aptamer binding inhibition was 1% (inactive). Moreover, the response in assay [11] is -4.08% (inactive). In addition, the binding (% of control) in assay [12] was 103% (inactive). Further, the efflux inhibition (fraction of control) in assay [13] is -0.05 (inactive). Besides, the differentiation response in assay [15] is -11.5% (inactive).
